# Results reported in PubChem BioAssay AID434959 (Broad Institute, 2010).
# Out of some 30,000 compounds screened, about 110 (0.37%) were called active.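 Rule for the calls: active = delta delta Cp rounded down to an integer at or above 3, about 3 SD of DMSO wells; inactive = the rest.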 What follows is part of a selection rich in actives, with near analogues and random picks from the rest.
# Experiment: inhibitors of YB-1 gene expression, primary screen, cell-based, fluorescence (AID 434959);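 note: higher means less YB-1 transcript or more CDIP transcript relative to DMSO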
# Details: U2OS, qRT-PCR YB-1 vs CDIP delta delta Cp, 16 h; stronger effect = higher value; zero = DMSO, each unit about twofold
row,SMILES,delta Cp (YB-1 minus CDIP)
1,Cc1ccc(S(=O)(=O)Nc2ccc3c(c2)C(=O)N([C@@H](C)CO)C[C@@H](C)[C@H](CN(C)CC2CC2)O3)cc1,-0.0524 (inactive)
2,C[C@@H]1CN([C@H](C)CO)C(=O)c2cc(NC(=O)Nc3ccc4c(c3)OCO4)ccc2O[C@H]1CN(C)Cc1ccc(-c2ccccc2)cc1,0.369 (inactive)
3,C[C@@H]1CN([C@H](C)CO)C(=O)Cc2cc(NC(=O)Cn3cnnn3)ccc2O[C@@H]1CN(C)S(=O)(=O)c1ccc(F)cc1,0.145 (inactive)
4,O=C(O)CCC(=O)N(Cc1ccccc1)Cc1cn(-c2ccccc2)nc1-c1cccnc1,-0.539 (inactive)
5,C[C@@H]1CCCCO[C@H](CN(C)C(=O)NC2CCCCC2)[C@@H](C)CN([C@H](C)CO)C(=O)c2cc(NS(C)(=O)=O)ccc2O1,0.322 (inactive)
6,C[C@@H]1CCCCO[C@@H](CN(C)S(=O)(=O)c2cccs2)[C@@H](C)CN([C@H](C)CO)C(=O)c2cc(NC(=O)Nc3ccc(F)cc3)ccc2O1,-0.356 (inactive)
7,COc1ccc(NC(=O)N(C)C[C@@H]2Oc3c(NC(=O)c4ccc(-c5nccs5)cc4)cccc3C(=O)N([C@H](C)CO)C[C@@H]2C)cc1,-0.282 (inactive)
8,COc1ccc(OC)c(CCCc2cc(OC)ccc2OC)c1,10.3 (active)
9,C=C1C2=CC(=O)O[C@@H](c3ccoc3)[C@]2(C)CCC1[C@@]1(C)C=CC(=O)C(C)(C)[C@@H]1CC(=O)OC (stereo not given in full),0.366 (inactive)
10,Cc1noc(C)c1S(=O)(=O)Nc1ccc2c(c1)CC(=O)N([C@@H](C)CO)C[C@H](C)[C@H](CN(C)S(=O)(=O)c1ccc(Cl)cc1)O2,0.105 (inactive)
11,O=C(O)CCCCCC(=O)N/N=C/c1ccncc1Br,-0.0121 (inactive)
12,O=C(CCCCCCC(=O)Nc1ccccc1O)N/N=C/c1ccc2c(c1)Cc1ccccc1-2,0.456 (inactive)
13,C[C@H]1CN([C@@H](C)CO)C(=O)c2cccc(NC(=O)Nc3ccc(F)cc3)c2O[C@@H]1CN(C)C(=O)Nc1ccc2c(c1)OCO2,1.42 (inactive)
14,C[C@@H]1CN([C@@H](C)CO)C(=O)Cc2cc(NC(=O)Nc3ccccc3)ccc2O[C@@H]1CN(C)S(=O)(=O)c1ccc(F)cc1,-0.00869 (inactive)
15,C[C@H]1CN([C@@H](C)CO)C(=O)c2cc(NC(=O)C3CCCCC3)ccc2O[C@H]1CN(C)S(=O)(=O)c1cn(C)cn1,-0.0642 (inactive)
16,C[C@H]1CN([C@@H](C)CO)C(=O)CCCn2cc(nn2)CO[C@H]1CN(C)C(=O)Nc1ccc(F)cc1,-0.241 (inactive)
17,CN1C(=O)C(Cc2ccccc2)(Cc2ccccc2)c2ccccc21,-0.307 (inactive)
18,COc1ccc(NC(=O)N(C)C[C@@H]2Oc3ccc(NS(=O)(=O)c4ccc(OC)cc4)cc3CC(=O)N([C@H](C)CO)C[C@H]2C)cc1,-0.353 (inactive)
19,Cc1cc(C(=O)Nc2cccc3c2O[C@@H](CN(C)C(=O)Nc2ccc4c(c2)OCO4)[C@H](C)CN([C@@H](C)CO)C3=O)n(C)n1,-0.0832 (inactive)
20,CC(C)CSc1nnc(CSCc2nc(-c3ccc(Cl)cc3)cs2)n1C,0.176 (inactive)
21,C[C@@H]1CN([C@@H](C)CO)C(=O)Cc2cc(NC(=O)C3CC3)ccc2O[C@@H]1CN(C)S(C)(=O)=O,0.012 (inactive)
22,CCOC(=O)c1cnn2c(C(F)(F)F)cc(C)nc12,-0.121 (inactive)
23,C[C@H]1CN([C@@H](C)CO)C(=O)c2cccc(NC(=O)c3cnccn3)c2O[C@H]1CN(C)S(=O)(=O)c1cn(C)cn1,-0.0985 (inactive)
24,C[C@H](CO)N1C[C@H](C)[C@H](CN(C)CC2CCCCC2)Oc2ccc(NC(=O)CCCCCC(=O)Nc3ccccc3N)cc2CC1=O,-0.217 (inactive)
25,O=C(CCCCC(=O)N/N=C/c1ccc(C(F)(F)F)cc1)NO,0.349 (inactive)
26,CC1(C)CC(=O)c2ccc(O)cc2O1,1.96 (inactive)
27,C[C@H](CO)N1C[C@H](C)[C@H](CN(C)S(=O)(=O)c2cccc(F)c2)OCc2cnnn2CCCC1=O,0.303 (inactive)
28,CNC[C@@H]1Oc2ncc(-c3ccc(F)cc3)cc2C(=O)N([C@H](C)CO)C[C@@H]1C,-0.148 (inactive)
29,C[C@@H]1CN([C@@H](C)CO)C(=O)Cc2cc(NC(=O)C3CCCCC3)ccc2O[C@@H]1CN(C)Cc1ccc(-c2ccccc2)cc1,-0.443 (inactive)
30,COc1ccc(CN(C)C[C@H]2Oc3c(NC(=O)C4CC4)cccc3C(=O)N([C@@H](C)CO)C[C@H]2C)cc1,-0.0719 (inactive)
